# Reference: PubChem BioAssay AID1823 (The Scripps Research Institute Molecular Screening Center, 2009)
# Hit rate of the full screen: of about 16,000 compounds, about 70 (0.4%) were called active. The sample holds actives, similar compounds and a random draw of the others, so the mix is not that of the screen. Values without a mark were called inactive. Rule as the data show it: active = inhibition above about 75%; inactive = the rest.
# Test: counter-screen for Nox1 inhibitors: inhibitors of luminol chemiluminescence (AID 1823)
# Details: HRP/luminol/H2O2 chemiluminescence counterscreen; at 6.7 µM; hits give high values
row,Compound,inhibition
1,Cn1c(=O)c(C#N)cn(-c2ccccc2)c1=O,-4.85%
2,CC(CC(=O)O)Oc1ccc(Cl)cc1[N+](=O)[O-] (centres undefined),0.37%
3,O=c1[nH]cc(Br)c(=O)[nH]1,-0.43%
4,CCOC(=O)c1c[nH]n2c(=O)c3c(nc12)CCC3,0.29%
5,O=C1Nc2ccccc2C12NNC(=S)NN2,7.82%
6,NS(=O)(=O)c1ccc(Oc2c(Cl)cccc2[N+](=O)[O-])cc1,-4.5%
7,Cc1ccc(SCC(=O)Nc2ccc(F)cc2F)cc1,-8.4%
8,Cc1[nH]c2ccccc2c1Sc1ccc(Cl)cc1,-11.5%
9,O=C(CSc1nc2ccccc2o1)N1CCC(n2cccc2)CC1,10%
10,FC(F)(F)c1ccc(-n2cn[nH]c2=S)cc1,53.1%
11,CCOC(=O)Cn1cc(Cl)ccc1=O,-6.12%
12,O=C(CCSc1nc2ccccc2o1)N1CCc2cc([N+](=O)[O-])ccc21,-3.32%
13,CCOC(=O)c1c(NC(=S)Nc2ccccc2)sc2c1CCN(C)C2,0.9%
14,CC1CN(c2ccc(NC(=S)NCc3cccs3)cc2)CC(C)O1 (centres undefined),-35.2%
15,CNC(=S)NNC(=O)c1cc(C)on1,11%
16,Cn1nccc1NC(=O)CC(CC(=O)O)c1ccccc1 (centres undefined),-2.7%
17,COC(=O)c1cc(S(=O)(=O)NCc2csc(-c3cccs3)n2)oc1C,2.46%
18,Cc1c(C)c(C)c(CSC(=N)CC#N)c(C)c1C,-1.01%
19,CN(C)/C=C1/C(=O)NN=C1CSc1ccc(Cl)cc1,-3.51%
20,CC(=O)NC(Cc1c[nH]c2ccccc12)C(=O)O (centres undefined),-1.35%
21,O=C(Nc1ccc(C(F)(F)F)cn1)c1ccc(Oc2cc(Cl)cc(Cl)c2)o1,0.64%
22,N#CC(C#N)=CNc1c(F)cccc1Cl,-4.02%
23,O=C(O)CCC(=O)Nc1ccc2c(c1)OCCCO2,-0.93%
24,COC(=O)c1c(C(=O)OC)c2n(c1C)CCS2,-2.55%
25,CSc1sc(NC(=O)N2CCOCC2)c(-c2ccc(Cl)cc2)c1C#N,3.63%
26,CCCc1nc(N)ncc1C(=O)OCC,-1.66%

row,Compound,inhibition
1,O=C(CN1CCOCC1)NNC(=O)c1cccs1,3.1%
2,CC1(C)CCc2cc(-c3ccnc(SCC(=O)c4ccccc4)n3)ccc2O1,-4.62%
3,O=C(O)CC(CC(=O)Oc1ccccc1N1CCCCC1)c1ccccc1 (centres undefined),-1.25%
4,N/C(=N\OC(=O)c1cccc(Cl)c1)c1ccc2nonc2c1,-0.67%
5,N#Cc1c(C2CCCCC2)[nH]c(=S)[nH]c1=O,11.2%
6,CCSC(=O)NCc1ccccc1,-0.89%
7,COc1ccc2cc(/C(C)=N/OC(=O)Nc3ccccc3)ccc2c1,-18.6%
8,CS(=O)(=O)c1ccc(C(=O)Nc2cccc(Cl)c2)cc1,2.61%
9,CCOC(=O)C1=C(C)NC(C)=C(C(=O)OCC)C1c1ccccn1,0.07%
10,CC(=O)Nc1ccc(S(=O)(=O)NNc2c(Cl)cncc2Cl)cc1Cl,10.2%
11,N#CCCSc1sc(=S)sc1SCCC#N,3.43%
12,CC(C)c1ccc(N2C(=O)/C(=C\c3ccc(-c4ccc([N+](=O)[O-])cc4)o3)SC2=S)cc1,2.47%
13,O=C(NCc1cccnc1)c1cnc2ccccc2n1,-0.07%
14,O=[N+]([O-])c1cc(C(F)(F)F)ccc1OCCO,-3.63%
15,COc1ccc(/C(C)=N/Nc2c([N+](=O)[O-])cc(C(F)(F)F)cc2[N+](=O)[O-])cc1CC#N,-5.96%
16,N#C/C(=C\C=C\c1ccccc1)c1nc2ccccc2[nH]1,2.56%
17,CCCCCCCN=C(C)c1ccccc1O,-3.37%
18,Oc1c(Cl)c(Cl)c(Cl)c2ccccc12,4.73%
19,N#CNC(N)=Nc1cc(Cl)ccc1Cl,-0.88%
20,NNC(=O)c1cc(OCC(F)(F)F)nc(OCC(F)(F)F)c1,9.46%
21,CC(C)CCOS(=O)(=O)c1ccc2c(c1)Cc1cc(S(=O)(=O)OCCC(C)C)ccc1-2,-0.63%
22,O=C(Nc1ccccc1)Nc1nc2ccccc2s1,-7.1%
23,CCOC(=O)c1cc(CC)sc1NC(=O)c1cccc(C(F)(F)F)c1,-4.21%
24,Cc1noc(C)c1S(=O)(=O)N1CCN(C2c3ccccc3-c3ccccc32)CC1,0.21%
25,COC(=O)c1sccc1NC(=S)Nc1ccc(C)cc1,-25.1%
26,O=C(CCN1CCN(C(c2ccccc2)c2ccccc2)CC1)c1ccccc1,-3.01%

row,Compound,inhibition
1,O=c1[nH]c2c(=O)[nH]c(=S)[nH]c2nc1/C=C(\O)c1ccccc1,-2.84%
2,O=C(c1ccc(F)cc1)C1CCN(Cc2cn[nH]c2-c2ccccc2)CC1,0.3%
3,N#CCSc1ccc2ccccc2c1,-1.43%
4,CCOC(=O)c1cc(CC)sc1NC(=O)c1cccnc1Oc1ccccc1,0.49%
5,CC(C)n1c(SCC(=O)c2cccc([N+](=O)[O-])c2)nc2cc(C(F)(F)F)ccc21,2.2%
6,CCOC(=O)c1c(C)nn(-c2ncccc2NC(=O)Nc2cccc(Cl)c2Cl)c1C,-3.12%
7,CCCCN1Cc2c(nc3cc(-c4ccccc4)[nH]n3c2=O)C1=O,5.15%
8,N#C/C=C/c1ccc(C(F)(F)F)cc1[N+](=O)[O-],1.6%
9,CS(=O)(=O)Nc1ccc(/C(N)=N/OC(=O)c2cccs2)cc1,2.83%
10,O=[N+]([O-])c1ccc(C2CC2(Br)Br)cc1 (centres undefined),0.05%
11,CCCCCCCCCCCCCC#CC(O)C(N)CO (centres undefined),2.24%
12,COC(=O)C(C#N)c1ccc(C(F)(F)F)cc1[N+](=O)[O-] (centres undefined),4.34%
13,COC(=O)c1cnc(N2CCCN(C(=O)C3COc4ccccc4O3)CC2)nc1C(F)(F)F (centres undefined),1.21%
14,O=c1[nH]/c(=C/c2ccc(OC(F)(F)F)cc2)c(=O)[nH]/c1=C/c1ccc(OC(F)(F)F)cc1,0.16%
15,Cc1nc(C(F)(F)F)ccc1NC(=O)/C=C\C(=O)O,1.91%
16,CC(C)(C)NC(=O)N/N=C/c1[nH]ncc1Br,-2.94%
17,O=C(Nc1ccc(F)cc1OC(F)(F)F)N1CCC(O)CC1,-1.8%
18,CC(=O)N1c2ccccc2C=Cc2ccccc21,2.77%
19,CCc1cccc(C)c1N(C(C)=O)C1=NCCC(=O)S1,-4.86%
20,Cc1nc(-c2ccc(NC(=O)COCC(=O)O)cc2)cs1,21.6%
21,Nc1nc(C23CC4CC(CC(C4)C2)C3)cs1,-1.09%
22,COC(=O)/C=C/c1cn(C2OCC(CO)C2O)c(=O)[nH]c1=O (centres undefined),-0.07%
23,COc1ccccc1NC(=O)c1ccc(C#Cc2ccccc2)o1,0.37%
24,O=C1C(Cl)=C(Oc2cc(Cl)c(Cl)cc2Cl)C(=O)c2ccccc21,0.81%
25,CCc1cnc(NS(=O)(=O)c2cc(Cl)sc2Cl)nc1-c1c(F)cccc1F,-0.98%
26,CCCCCCNC(=O)NCCCCCC,-3.83%

row,Compound,inhibition
1,COC(=O)CCN1CCc2cc(N=Nc3ccc(C(F)(F)F)cc3)ccc21,17.7%
2,CSC(C)C(=O)/C=C/N(C)C (centres undefined),-4.32%
3,CN(C(=O)Nc1ccc(Cl)cc1)n1cnc2ccccc2c1=O,-2.37%
4,O=C(NNc1ccccc1C(F)(F)F)NS(=O)(=O)c1ccc(Cl)cc1,-2.61%
5,O=S(=O)(c1ccccc1)c1cc(C(F)(F)F)cc(C(F)(F)F)c1,-1.49%
6,O=C1COCC(=O)N1c1ccc2c(c1)OCO2,-6.14%
7,CSc1sc(C(=O)NC2CC2)c(-c2ccc(Cl)cc2)c1C#N,2.76%
8,CN(C)c1cc(-c2cc(Cl)sc2Cl)oc(=O)c1Cl,-5.79%
9,N#Cc1sccc1Br,0.55%
10,O=C(c1ccc(Oc2ccc(Cl)cc2)c([N+](=O)[O-])c1)N1CCCC1,2.31%
11,O=C(Nc1ccccc1-c1ccccc1)c1cccs1,0.86%
12,COc1cc(CC/C(C)=N/O)ccc1O,2.62%
13,Cn1cc(Br)c(-c2cccc(NC(=O)c3ccccc3Cl)c2)n1,-4.85%
14,COc1cc(OC)nc(S(C)(=O)=O)n1,-4.97%
15,Cn1cc(Cl)c(/C=C(\C#N)C(N)=O)n1,-6.34%
16,Cn1cc(C(=O)c2ccc(Cl)cc2)cc1/C=C(\C#N)S(=O)(=O)c1ccc(C(F)(F)F)cn1,2.9%
17,Cc1ccccc1NC(=O)NCc1ccco1,-0.91%
18,CSc1nsc(SC)c1C(=O)Nc1cc(C(F)(F)F)cc(C(F)(F)F)c1,1.1%
19,CCOC(=O)C(O)(NC(=O)Nc1ccccc1)C(F)(F)F (centres undefined),-5.95%
20,O=C(Nc1ccccc1N1CCOCC1)C1CCN(c2nccc(C(F)(F)F)n2)CC1,-1.03%
21,Cn1nnnc1SCC(=O)Nc1ccc(OC(F)(F)F)cc1,-2.01%
22,O=C(NNC(=S)Nc1ccc(S(=O)(=O)N2CCCCC2)cc1)c1ccncc1,12.6%
23,O=C(c1cc(-c2cccs2)on1)N1CCCCC1,3.17%
24,NS(=O)(=O)c1cccc(NC(=O)c2ccccc2)c1,-5.88%
25,COCn1nnc2ccccc21,0.3%
26,Cc1nn(C)c(C)c1Sc1nccc(-c2cccnc2)n1,-8.26%
